Results published in the supplement of paper PMC4840960.

Test system: E18 rat cortical neuron-glia co-culture
Assay: myelination (MBP fiber length per Olig2+ nucleus), % of 1 µM DAPT response (DMSO = 0) (% of DAPT); higher = more myelination, active = 50 or more
Details: 5 µM; treatment time: 8 days (DIV5-DIV13)
In short: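 Primary E18 rat cortical co-cultures (papain-dissociated, 20,000 cells/well on poly-d-lysine/laminin 96-well plates) received library compounds at 1 or 5 µM in myelination medium from DIV5 to DIV13. Cells were fixed in 4 % paraformaldehyde and immunostained for MBP and Olig2 with DAPI, and four 10X fields per well in duplicate wells were analysed. Myelination was continuous straight MBP fiber length per Olig2+ nucleus, normalised to 0.1 % DMSO (0) and a 1 µM positive control (100).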

myelination, inactive:
O=C(O)c1cc(=O)c2c(OCC(O)COc3cccc4oc(C(=O)O)cc(=O)c34)cccc2o1 [Cromolyn Sodium] -12.9, COC(=O)C1=C(C)NC(C)=C(C(=O)OCCN(C)Cc2ccccc2)C1c1cccc([N+](=O)[O-])c1 (stereo not drawn) [Nicardipine] -21.2, CN1CCN2c3ncccc3Cc3ccccc3C2C1 (stereo not drawn) [Remergil] -19.4, O=c1[nH]cnc2c1ncn2[C@H]1CC[C@@H](CO)O1 [2',3'-Dideoxyinosine] -10.5, COc1cc(C[C@@H](CO)[C@H](CO)Cc2ccc(O)c(OC)c2)ccc1O [Secoisolariciresinol] -8.85, Nc1nc(N)nc(-c2cc(Cl)ccc2Cl)n1 [Irsogladine] -20.9, C=CC1=C(C(=O)O)N2C(=O)[C@@H](NC(=O)/C(=N\OCC(=O)O)c3csc(N)n3)[C@H]2SC1 [Cefixime] 28.9, CCCOc1ccc(C(=O)OCCN(CC)CC)cc1N [Proxymetacaine] -12.1, CCc1cc(C(N)=S)ccn1 [Ethionamide] 3.35, CC(COc1ccccc1Cc1ccccc1)N1CCCCC1 (stereo not drawn) [Benproperine] -4.27, CC(=O)NC[C@H]1CN(c2ccc(N3CCOCC3)c(F)c2)C(=O)O1 [linezolid] 0.414, CC(C)(S)[C@@H](N)C(=O)O [Penicillamine] -5.65, CCCC(=O)Nc1ccc(OCC(O)CNC(C)C)c(C(C)=O)c1 (stereo not drawn) [Acebutolol] -32.5, CC(C)(C)NCC(O)c1cc(O)cc(O)c1 (stereo not drawn) [Terbutaline] -16.6, CC(=O)OCC(=O)[C@@]12OC(C)(C)O[C@@H]1C[C@H]1[C@@H]3C[C@H](F)C4=CC(=O)C=C[C@]4(C)[C@@]3(F)[C@@H](O)C[C@@]12C [Fluocinonide] -66.2, CC(=O)CC(c1ccccc1)c1c(O)c2ccccc2oc1=O (stereo not drawn) [Warfarin] -6.48, CN(C)CC/C=C1/c2ccccc2COc2ccc(CC(=O)O)cc21 [Olopatadine] -5.94, CCN1CCCC1CNC(=O)c1cc(S(N)(=O)=O)ccc1OC (stereo not drawn) [Sulpiride] -10.8, C[C@]12CCC(=O)C=C1CC[C@@H]1[C@@H]2CC[C@@]2(C)[C@H]1CC[C@]2(O)C(=O)CO [Cortodoxone] -9, CCOc1cc(N)c(Cl)cc1C(=O)NCC1CN(Cc2ccc(F)cc2)CCO1 (stereo not drawn) [Mosapride] -56.5, COc1ccc(Cl)cc1C(=O)NCCc1ccc(S(=O)(=O)NC(=O)NC2CCCCC2)cc1 [Glyburide] -10.7, Cc1ccc(N(CC2=NCCN2)c2cccc(O)c2)cc1 [Phentolamine] -26.1, CC(=O)O[C@H]1C[C@@H]2CC[C@@H]3[C@H](CC[C@@]4(C)[C@H]3C[C@H]([N+]3(C)CCCCC3)[C@@H]4OC(C)=O)[C@@]2(C)C[C@@H]1N1CCCCC1 [Vecuronium Bromide] -9.35, CC(=O)[C@@]1(O)CC[C@H]2[C@@H]3C[C@H](C)C4=CC(=O)C=C[C@]4(C)[C@@]3(F)[C@@H](O)C[C@@]21C [Fluorometholone] 2.04, C[C@@](Cc1ccc(O)c(O)c1)(NN)C(=O)O [Carbidopa] -7.64, CCCCC[C@H](O)/C=C/[C@H]1[C@H](O)CC(=O)[C@@H]1CCCCCCC(=O)O [Alprostadil] -7.47, O=C1Nc2ccccc2/C1=C1/Nc2ccccc2C1=O [Indirubin] -14.5, CCC1=C(C)CN(C(=O)NCCc2ccc(S(=O)(=O)NC(=O)N[C@H]3CC[C@H](C)CC3)cc2)C1=O [Glimepiride] -10.6, COc1c2occc2cc2ccc(=O)oc12 [Methoxsalen] -16.1, CNC(=C[N+](=O)[O-])NCCSCc1ccc(CN(C)C)o1 [Ranitidine] -7.22, O=C1CC[C@@H](C(=O)N2CSC[C@H]2C(=O)O)N1 [Pidotimod] -4.26, CN1CCC(=C2c3ccccc3CCc3sccc32)CC1 [Pizotyline] -22, Cc1ccnc2c1NC(=O)c1cccnc1N2C1CC1 [Nevirapine] -6.68
